In PubChem BioAssay AID624170 (National Center for Advancing Translational Sciences (NCATS), 2012):
Where “and” joins values, the source holds several entries; their conditions need not be identical. Equal values may be shown once. Screen size: about 410,000 compounds; about 850 (0.21%) were called active. About 2% were inconclusive and are not listed. The call rests on the fitted dose curve; in most records, active means well fitted inhibition curve with a large enough effect; inconclusive means small, poorly fitted or top-dose-only effect, or another doubt; inactive means no such curve, though single readings can be large or run the other way. The full list was thinned out, with actives kept by preference. The source holds several records for some structures; these can differ, active in one and inactive in another.

These compounds were tested against Glutaminase kidney isoform, mitochondrial (Homo sapiens) (UniProt O94925) (assay: qHTS for Inhibitors of Glutaminase (GLS)). Details: GLS enzymatic activity, qHTS titration; series mostly up to 45.5 µM.
Outline: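 hKGA in 45 mM KH2PO4 (pH 8.2), 0.02% Tween-20 with compound, then 1mM L-Glutamine (stock as added) plus glutamate oxidase/HRP/Amplex red coupling mix. Fluorescence read initially and after 30 min at RT; signal change reflects glutamate formation.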
Potency means the concentration at half of the fitted maximal effect.

Sequence of Glutaminase kidney isoform, mitochondrial (Homo sapiens) (O94925 whole entry, looked up, canonical isoform): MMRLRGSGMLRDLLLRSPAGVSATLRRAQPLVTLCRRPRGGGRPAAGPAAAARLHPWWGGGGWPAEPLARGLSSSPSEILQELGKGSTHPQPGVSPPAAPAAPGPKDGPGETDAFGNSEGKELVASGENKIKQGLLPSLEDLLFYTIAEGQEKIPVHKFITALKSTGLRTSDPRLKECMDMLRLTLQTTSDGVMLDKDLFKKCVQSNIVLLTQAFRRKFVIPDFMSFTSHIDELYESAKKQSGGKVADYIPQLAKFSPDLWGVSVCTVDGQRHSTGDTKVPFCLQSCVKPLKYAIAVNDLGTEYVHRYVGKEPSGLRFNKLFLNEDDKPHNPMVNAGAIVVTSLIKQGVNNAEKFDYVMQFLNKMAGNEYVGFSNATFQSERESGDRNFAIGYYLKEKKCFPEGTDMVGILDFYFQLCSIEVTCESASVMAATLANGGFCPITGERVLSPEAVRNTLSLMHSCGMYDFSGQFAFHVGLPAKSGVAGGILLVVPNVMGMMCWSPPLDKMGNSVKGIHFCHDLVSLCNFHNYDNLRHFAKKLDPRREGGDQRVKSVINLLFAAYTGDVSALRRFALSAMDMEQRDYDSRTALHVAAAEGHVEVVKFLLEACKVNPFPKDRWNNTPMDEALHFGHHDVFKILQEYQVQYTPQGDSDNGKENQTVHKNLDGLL

Potency, inactive:
Cc1ccc(S(=O)(=O)n2nc(C)c(S(=O)(=O)N3CCCCCC3)c2C)cc1, CCOc1ccc(-n2c(C)nc3c(cnn3-c3ccc(C)cc3)c2=O)cc1, CC(=O)c1ccc(S(=O)(=O)NCCC(=O)N2CCN(c3ccccn3)CC2)cc1, C[C@H]1C[C@H]2[C@@H]3CCC4=CC(=O)C=C[C@]4(C)[C@@H]3C(=O)C[C@]2(C)[C@@]1(O)C(=O)CO, C[C@@H]1C[C@H]2[C@@H]3C[C@H](F)C4=CC(=O)C=C[C@@]4(C)[C@]3(F)[C@H](O)C[C@]2(C)[C@@]1(O)C(=O)CO, Oc1ccc(Cl)c2c1CCC2, COc1ccc(C)cc1N(C)C(=O)c1c(C)oc2ncnc(N3CCOCC3)c12, CCOC(=O)c1ccc(NC(=O)CCn2cnnn2)cc1, COCCCn1c(SCC(=O)NC2CCCC2)nnc1-c1ccccc1, COc1ccc(OC)c([C@H](O)CNC(=O)CN)c1, Cc1cccc(C(=O)Nc2ccc(-c3nc4ccccc4s3)c(C)c2)c1, O=C(Nc1ccccc1Cl)N1CCC(CN2CCCC2)CC1, O=C(CCCCn1c(=O)c2ccccc2n(CC(=O)Nc2cccc(C(F)(F)F)c2)c1=O)NCc1ccc2c(c1)OCO2, COc1ccc(OC)c(-n2c(=S)[nH]c3cc(C(=O)N4CCCCC4)ccc3c2=O)c1, NCCCCC(N)C(=O)O (centres undefined), C/C=C1\C2C=C(C)CC1(N)c1ccc(=O)[nH]c1C2 (centres undefined), CCC(C)[C@@H](N)C(=O)O (some centres undefined), CCCOc1ccc(/C(O)=C2/C(=O)C(=O)N(CCN(C)C)C2c2ccc(OC)c(OC)c2)cc1 (centres undefined), C[N+](C)(CCOc1ccccc1)Cc1cccs1 (tested in a mixture with another compound), Cc1ccc(CN2CCc3nc(N4CCN(C)CC4)ncc3C2)cc1, Cc1c(Cl)cccc1NC(=O)C1CCCN(c2ncnc3onc(C)c23)C1 (centres undefined), O=C(O)c1ccc2c(c1)N(Cc1ccc(F)cc1)C(=O)c1ccccc1S2=O (centres undefined), CC1(C)OC2CO[C@]3(COS(N)(=O)=O)OC(C)(C)OC3C2O1 (some centres undefined), CC(=O)OCC(=O)[C@@]1(O)CC[C@@H]2[C@H]3CCC4=CC(=O)C=C[C@]4(C)[C@]3(F)[C@@H](O)C[C@@]21C, O=C(Nc1ccccc1Cl)N1CCC(CN2CCCCC2)CC1, Cc1ccnc(SC2CC(=O)N(c3ccccc3)C2=O)n1 (centres undefined), CC(=O)NC(=O)c1ccccc1O, CCOc1ccc(-n2c(SCC(=O)NCc3ccccc3)nc3n[nH]c(C)c3c2=N)cc1, C[C@]12CC[C@@H]3c4ccc(O)cc4C[C@@H](CCCCCCCCCS(=O)CCCC(F)(F)C(F)(F)F)C3[C@@H]1CC[C@@H]2O (some centres undefined), OCC(CO)NC1C[C@](O)(CO)[C@@H](O)[C@H](O)[C@H]1O (some centres undefined), CC(C)c1ccc(S(=O)(=O)Nc2ccc(O)c(Sc3nc4ccccc4s3)c2)cc1, O=C(Nc1cccc(C(F)(F)F)c1)c1cc(Br)cc(Br)c1O, Cc1nc(N2CCOCC2)c2c(C(=O)NCc3cccc(Cl)c3)c(C)oc2n1, O=S(=O)(/C=C/c1ccccc1)N1CCNCC1, CCCCCCCCCc1ccc(OCCOCCOCCOCCOCCOCCOCCOCCOCCO)cc1, CCOC(=O)c1c(C)oc2nc(C)nc(N3CCN(c4ccc(OC)cc4)CC3)c12, Cc1ccc(CN2CCC(CNC(=O)c3cnn(-c4ccccc4Cl)c3C3CCN(C(=O)OC(C)(C)C)CC3)CC2)cc1, COc1ccc2c(C)c(CCC(=O)NCc3ccc(OC)c(OC)c3)c(=O)oc2c1, COc1ccc2c(c1)c(=O)c(S(=O)(=O)c1ccc(F)cc1)cn2CC(=O)Nc1ccc(C)cc1C, CCCN(CCC)S(=O)(=O)c1ccc(C(=O)Nc2sc3c(c2C(=O)OC)CCN(CC)C3)cc1, CCOC(=O)CN1C(C(=O)c2ccccc2)=C(OC(=O)C(C)(C)C)c2ccccc2S1(=O)=O, CCCCCCCCCCCCCCCCO, COc1cc(Cl)c(C)cc1NC(=O)CCc1nc2cccnc2n1Cc1cccs1, CC(=O)OC[C@H]1O[C@@H](O[C@H]2[C@H](O)[C@@H](OC(=O)c3ccccc3C(=O)O)[C@H](O)O[C@@H]2COC(C)=O)[C@H](O)[C@@H](OC(=O)c2ccccc2C(=O)O)[C@@H]1O, O=P(O)(O)OC[C@H](O)CO

Potency, active:
COc1cc(OC)c(S(=O)(=O)Nc2ccccc2C(=O)O)cc1S(=O)(=O)Nc1ccccc1C(=O)O 5.62 µM, Cc1c(CCC(=O)O)c(=O)oc2cc3occ(-c4ccccc4)c3cc12 11.2 µM, Cc1cc(C)c2nc(-c3ccco3)cc(C(=O)O)c2c1 11.2 µM, Cc1ccnc(-n2sc3ccccc3c2=O)n1 10 µM, C=CC1=C(C(=O)O)N2C(=O)[C@@H](NC(=O)/C(=N/OCC(=O)O)c3csc(N)n3)[C@H]2SC1 12.6 µM, CN(N)c1nc(N2CCCC2)nc(N2CCCC2)n1 14.1 µM, O=c1oc2ccccc2cc1-c1csc(Nc2ccc(O)cc2)n1 2.82 µM, COCCCn1c(Cc2csc(Nc3cccc(Cl)c3)n2)nnc1SCC(=O)OC1CCCCC1 12.6 µM

Potency, inactive and 8.91 µM (active):
CC1(C)SC2C(NC(=O)COc3ccccc3)C(=O)N2C1C(=O)O (centres undefined)
